Most compounds without a hit are left out; they make up all but 10% or so of the library.
SARS PLP yeast – SARS-CoV PLP inhibition in yeast; AID 485353; actives 0.19% (n = 330,000); Potency, µM (titrated, usually from 32.9 µM), without a hit: at the highest dose activity, positive = growth rescue, hits mostly activators; S. cerevisiae expressing SARS-CoV PLpro, growth rescue; calls by dose curve; note: 0% is about no effect; nearly all actives have a fitted effect of over 55% in size
NS1 function inh – influenza NS1 inhibition; AID 2326; actives 0.4% (n = 270,000); Potency, µM (series often up to 46.1 µM), without a hit: top-dose activity, positive = more growth; calls by dose curve; note: actives are rising curves; nearly all actives have a fitted effect of over 50% in size
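In this qHTS, NS1 from influenza A is expressed in budding yeast, where it slows growth. Cells are switched from glucose to 2% galactose medium (pH 6.0, -URA), treated with compound, and growth recovery is read at OD600.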
Pf growth 96h – inhibits malaria parasite growth, 96 h; P. falciparum luciferase reporter growth, 96 h; Potency, µM (series often up to 28.7 µM), for the others: at the top dose activity change, negative = inhibition, actives largely listed as inhibitors; actives 6.9% (n = 320,000); note: % is set by controls: 0 for no effect and ±100 for the full control effect
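Two-generation exposure (96 h) targets delayed-death phenotype. Reporter parasites carrying integrated firefly luciferase, in red cells at 2% hematocrit and 0.05% parasitemia final, kept at 37 C, 5% CO2; luminescence loss indicates inhibition.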
Pf growth 48h – inhibits P. falciparum growth in the first generation, 48 h. P. falciparum luciferase growth in erythrocytes, 48 h. Potency, µM (titrated, usually from 28.7 µM), for the others: at the top dose activity change, negative = inhibition, usual class: inhibitors. actives 5.9% (n = 310,000). AID 504832; note: % is set by controls: 0 for no effect and ±100 for the full control effect
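Growth was read as firefly luciferase luminescence after a 48 h, 37 C, 5% CO2 exposure of compounds to reporter-bearing P. falciparum cultures (0.1% parasitemia, 2% hematocrit final) in Albumax-supplemented RPMI 1640.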
Starred values were filed as active, the others as inactive; [ ] = dose if it differs, or a comment. Unless noted, calls come from the whole dose curve; as a rule, active = well fitted inhibition curve with a large enough effect; inconclusive = small, poorly fitted or top-dose-only effect, or another doubt; inactive = no such curve, though single readings can be large or run the other way. Potency is the fitted concentration of half-maximal effect.

COc1cccc(C(C(=O)NC2CCCC2)N(C(=O)c2ccco2)c2ccccc2)c1OC (stereo not drawn) was read as SARS PLP yeast 1%, NS1 function inh 10%, Pf growth 96h -19% and Pf growth 48h 9.3µM*.
O=C(Nc1ccc(F)cc1)Nc1csc2ccccc12 was read as SARS PLP yeast -8%, NS1 function inh -2%, Pf growth 96h inconclusive and Pf growth 48h inconclusive.
Screening CCN(CC(=O)Nc1ccc(NC(C)=O)cc1)C(=O)/C=C/c1ccc([N+](=O)[O-])cc1 returned SARS PLP yeast -1%, Pf growth 96h 17% and Pf growth 48h inconclusive.
`Cc1ccccc1Cn1cc(S(=O)(=O)CC(=O)Nc2nccs2)c2ccccc21` gave SARS PLP yeast -3%, NS1 function inh -12%, Pf growth 96h -29% and Pf growth 48h 12µM*.
`CCc1cc(C(=O)N(Cc2ccccc2)c2c(N)n(CCOC)c(=O)[nH]c2=O)sc1C` gave SARS PLP yeast -7%, Pf growth 96h 2% and Pf growth 48h inconclusive.
For Cn1c(C(=O)NCc2ccccn2)cc2c(=O)n(C)c3ccccc3c21 the results were SARS PLP yeast 12%, NS1 function inh -12% and Pf growth 96h 41%.
Screening Cc1ccc(C(=O)NCCc2nnc3ccc(SCC(=O)Nc4c(C)cc(C)cc4C)nn23)cc1 returned SARS PLP yeast inconclusive, NS1 function inh -7%, Pf growth 96h 1% and Pf growth 48h -5%.
Screening CSc1ccccc1OCc1cc(C(=O)N2CCSCC2)no1 returned SARS PLP yeast 17%, NS1 function inh -41%, Pf growth 96h 0% and Pf growth 48h 50%.
CCOc1ccc2nc(NC(=O)C3CCCN(S(=O)(=O)c4c(C)noc4C)C3)sc2c1 (stereo not drawn) was read as SARS PLP yeast -2%, NS1 function inh -75%, Pf growth 96h 13µM* and Pf growth 48h inconclusive.
CCN(CC)CCOC(=O)c1ccc(NC(=O)CCNC(=O)Cn2ccc3ccccc3c2=O)cc1 was read as SARS PLP yeast -3%, NS1 function inh 0%, Pf growth 96h 12µM* and Pf growth 48h -2%.
CCOCCCNC(=O)CSc1nc2nc(C)c(Cc3ccccc3)c(C)n2n1 was read as SARS PLP yeast 0%, Pf growth 96h 4.7µM* and Pf growth 48h 1%.
For CC1(C)O[C@@H]2C[C@H]3[C@H]4C[C@H](F)C5=CC(=O)C=C[C@@]5(C)[C@@H]4[C@H](O)C[C@]3(C)[C@]2(C(=O)CO)O1 the results were Pf growth 96h -24%[12.8 µM] and Pf growth 48h -10%[12.8 µM].
For COc1ccccc1Nc1ncccc1C(=O)O the results were SARS PLP yeast 9%, NS1 function inh -13%, Pf growth 96h 9.3µM* and Pf growth 48h 11%.
CCOC(CNC(=O)c1ccc2nc(N3CCC(C)CC3)sc2c1)OCC was read as SARS PLP yeast -4%, NS1 function inh -3%, Pf growth 96h 9.3µM* and Pf growth 48h inconclusive.
For COc1ccc(-c2sc(C(=O)c3ccc(Cl)cc3Cl)cc2CC(=O)O)cc1 the results were SARS PLP yeast -6%, NS1 function inh 7%, Pf growth 96h 23% and Pf growth 48h -10%.
O=C(NCC1CCN(Cc2ccc(F)cc2)CC1)C1CCCN(c2ncnc3c2nc2n3CCCCC2)C1 (stereo not drawn) was read as SARS PLP yeast -2%, NS1 function inh -3%, Pf growth 96h 9.3µM* and Pf growth 48h inconclusive.
O=C(COc1ccc(Cl)cc1)NCc1nnc(SCC(=O)c2ccccc2)o1 was read as SARS PLP yeast -5%, NS1 function inh 11%, Pf growth 96h 4.1µM* and Pf growth 48h -6%.
For COCCN(C(=S)Nc1cccc(OC)c1)C1CCN(C(C)C)CC1 the results were SARS PLP yeast -31%, NS1 function inh -8%, Pf growth 96h 13µM* and Pf growth 48h 1%.
Screening Cc1cc(Nc2ccc3c(c2)OCCO3)c2cc(Cl)ccc2n1 returned SARS PLP yeast -14%, NS1 function inh 9%, Pf growth 96h 247% and Pf growth 48h 7.4µM*.
Screening CCOc1ccccc1N1Cc2ccccc2C1 returned SARS PLP yeast 0%, NS1 function inh 0% and Pf growth 48h 7.4µM*.
For Cc1[nH]n(-c2ccccc2)c(=O)c1/C=N/NC(=O)c1cccc([N+](=O)[O-])c1 the results were SARS PLP yeast 7%, NS1 function inh -3%, Pf growth 96h inconclusive and Pf growth 48h 30%.
